Results on six molecules are retold here after PubChem BioAssay.

In assay [1] the target is Solute carrier family 12 member 5 (Homo sapiens) (UniProt Q9H2X9). The assay can be described thus: KCC2 modulators in sodium-free buffer, confirmation, cell-based, HEK293 KCC2, thallium flux, secondary assay (AID 1713). Conditions: FluoZin2 fluorescence, at 10 µM, stronger effect = higher value.
A further assay is described as follows: PubChem AID 1714.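 Further: raw slope of fluorescence over initial fluorescence between 10 and 20 s after thallium.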 Conditions: HEK293-KCC2 + bumetanide/ouabain, thallium flux FluoZin2; at 10 µM; stronger effect = higher value.
The target in assay [2] is Solute carrier family 12 member 5 (Homo sapiens) (UniProt Q9H2X9). Kind of assay: KCC2 modulators without ouabain present, confirmation, cell-based, HEK293 KCC2, thallium flux, FluoZin2, secondary assay 2 (AID 1715;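 active means thallium flux slope more than 3 SD above or below the plate's solvent-only control mean, mostly below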;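 further: raw slope with 0.1% DMSO as baseline and bumetanide as block control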). Conditions: HEK293-KCC2, thallium flux FluoZin2 fluorescence; at 10 µM; actives lie on both sides; F/F0 rise rate, 10–20 s post-thallium.
The nature of assay [3]: thallium flux modulation in parental HEK cells, confirmation, counter-screen for KCC2 modulator project, cell-based, counterscreen 1 (AID 1716;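 active means thallium flux rate significantly above the same plate's solvent-only control wells, beyond their mean plus 3 SD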). Conditions: HEK293 parental cells, thallium flux FluoZin2, ouabain; at 10 µM; baseline-ratio fluorescence slope, 10–20 s after thallium. In general terms: Counterscreens check selectivity or assay interference.
Assay [4] deals with Solute carrier family 12 member 5 (Homo sapiens) (UniProt Q9H2X9). The assay can be described thus: KCC2 inhibitors and activators, ouabain retest, confirmation, HEK-KCC2 cells (AID 1717;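 active means thallium flux slope beyond 3 SD from same-plate DMSO control mean in most replicates, usually higher, sometimes lower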;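 further: slope of initial-normalized fluorescence between seconds 10 and 20 after thallium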). Conditions: HEK293-KCC2, thallium flux FluoZin2 fluorescence, at 10 µM, bidirectional: low = inhibitor, high = activator.
The nature of assay [5]: native HEK Tl+ uptake effects, second counter-screen – HEK cells, counterscreen 2, counter-screen for KCC2 modulator project, confirmation (AID 1718;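 active means thallium flux slope above the same plate's solvent-control mean plus 3 SD in both duplicate wells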;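 further: run without ouabain in cells lacking the KCC2 cotransporter; slope of fluorescence scaled to its starting value between 10 and 20 s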). Conditions: HEK293 parental, thallium flux FluoZin-2 fluorescence slope; at 10 µM.
The nature of assay [6]: inhibitors of TNFa-induced NFkB p65 translocation, primary screen, imaging, HUVEC, MLSMR starter and 10KST1 sets (AID 438;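 active means inhibition above 20% together with a positive visual image hit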;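 further: compound added about 3h40 before a 20 min TNFalpha stimulation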;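 on inhibition: signal is the nuclear over cytoplasmic p65 intensity ratio per well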). Conditions: HUVEC TNFa-induced p65 nuclear translocation; cell count: measured here: nuclei count (cytotoxicity indicator), at 2.08 µM; inhibition: at 2 µM, stronger effect = higher value, 0% TNFa-plus-vehicle, 100% no-TNFa wells.
The nature of assay [7]: inhibitors of mutant huntingtin aggregation, primary screen, imaging, exon1htt(103Q)mCFP cells, high-content imaging (AID 483;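 active means visual image review flags a hit and inhibition of aggregation exceeds 20%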;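 further: compound exposure lasted 3 days before fixation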;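 on nuclei count: percent of the per-plate median nuclei count of sample wells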). Conditions: exon1htt(103Q)mCFP cell line, aggregate imaging, at 2 µM; inhibition of aggregation: stronger effect = higher value; nuclei count: measured here: cell count, toxicity.
The nature of assay [8]: inhibitors of E-selectin induction by TNFa, primary screen, imaging, HUVEC, immunofluorescence, MLSMR starter and 10KST1 sets (AID 487;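 active means visually confirmed hit in the image check and inhibition above 20%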;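 on inhibition: signal is fraction of cell area covered by stained E-selectin grains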;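 on nuclei count: 100% = median nuclei count of all wells on the same plate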). Conditions: HUVEC TNFalpha-induced E-selectin immunofluorescence imaging, at 2 µM; inhibition: stronger effect = higher value; nuclei count: measured here: cell number, toxicity.
Assay [9] can be described thus: DUSP6 inhibitors restoring Erk phosphorylation by chemical complementation, primary imaging in DUSP6-transfected HeLa (AID 609;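 active means compounds giving at least 50% inhibition in the cell-based MKP-3 phosphatase rescue imaging test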;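 on inhibition: phospho-Erk level distribution per well compared with pooled transfected vehicle control wells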). Conditions: HeLa MKP-3 transfected, phospho-Erk imaging KS statistic, at 10 µM, cells stimulated with TPA for 15 min.
Assay [10] deals with Dual specificity protein phosphatase 6 (Homo sapiens) (UniProt Q16828). Described as above. Conditions: HeLa MKP-3 transfected, phospho-Erk imaging KS statistic; at 10 µM; stronger effect = higher value; cells stimulated with TPA for 15 min.
Chain of Dual specificity protein phosphatase 6 (Homo sapiens) (Q16828 whole entry, looked up): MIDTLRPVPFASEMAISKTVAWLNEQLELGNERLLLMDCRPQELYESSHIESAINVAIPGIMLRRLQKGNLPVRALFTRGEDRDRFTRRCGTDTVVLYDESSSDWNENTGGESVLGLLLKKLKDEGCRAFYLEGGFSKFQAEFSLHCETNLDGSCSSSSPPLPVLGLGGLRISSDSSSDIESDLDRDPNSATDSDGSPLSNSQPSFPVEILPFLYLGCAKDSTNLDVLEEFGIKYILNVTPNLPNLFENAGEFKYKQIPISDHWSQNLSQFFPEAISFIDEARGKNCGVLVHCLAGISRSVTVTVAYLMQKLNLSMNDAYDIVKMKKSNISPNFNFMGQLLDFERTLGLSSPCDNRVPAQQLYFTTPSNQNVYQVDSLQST
Assay [11] addresses Voltage-gated potassium channel subunit beta-2 (Rattus norvegicus) (UniProt P62483). Kind of assay: KvBeta enzyme negative modulators, primary screen, biochemical, NADPH fluorescence (AID 622;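 active means fluorescence slope higher than the sample average by over 3 SD, cut at about -0.22 in these data, passing the limit was not always enough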;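 further: slope of raw intensity against log time taken from 70 to 1610 s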). Conditions: recombinant KvBeta, 4-cyanobenzaldehyde reduction, at 10 µM, stronger effect = higher value.
Assay [12] shares this target. Kind of assay: KvBeta positive modulators, primary screen, biochemical, NADPH fluorescence (AID 623;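 active means NADPH fluorescence slope more negative than the mean of all samples by about 3 SD, 99.7% confidence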;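 further: fluorescence intensity change per second fitted from 20 to 320 s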). Conditions: Recombinant KvBeta, NADPH fluorescence decrease slope, 10 min; at 10 µM; stronger effect = lower value.
For assay [13], the target named is Muscarinic acetylcholine receptor M4 (Homo sapiens) (UniProt P08173). Kind of assay: compounds altering M4/GIRK thallium flux, either direction, primary screen, M4 allosteric agonist project, cell-based, HEK293 M4/GIRK, BTC-AM (AID 625;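 active means fluorescence slope after compound addition differing from the mean of all tested samples at 99.7% confidence, mostly higher but some lower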;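 further: thallium influx through GIRK channels coupled to M4 in HEK293 cells with BTC-AM dye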). Conditions: at 10 µM, actives lie on both sides.
Chain of Muscarinic acetylcholine receptor M4 (Homo sapiens) (P08173 whole entry, looked up): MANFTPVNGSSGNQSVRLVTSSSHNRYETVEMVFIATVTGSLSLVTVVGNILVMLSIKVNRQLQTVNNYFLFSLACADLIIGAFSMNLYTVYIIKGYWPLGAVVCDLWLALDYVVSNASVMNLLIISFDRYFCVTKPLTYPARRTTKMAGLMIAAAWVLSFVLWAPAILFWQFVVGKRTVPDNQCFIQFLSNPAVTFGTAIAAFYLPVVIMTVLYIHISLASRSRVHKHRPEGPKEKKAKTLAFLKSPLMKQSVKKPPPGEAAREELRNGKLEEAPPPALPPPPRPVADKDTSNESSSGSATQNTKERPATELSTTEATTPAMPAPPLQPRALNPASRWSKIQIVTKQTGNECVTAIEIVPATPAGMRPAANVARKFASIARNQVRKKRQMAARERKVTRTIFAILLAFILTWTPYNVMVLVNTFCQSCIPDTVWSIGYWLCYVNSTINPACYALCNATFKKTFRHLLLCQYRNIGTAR
Assay [14] in a line: inhibitors of larval lipid processing in zebrafish, primary screen, whole organism, PED6 fluorescence, gall bladder and intestine (AID 686;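 active means a full or partial loss of lipid-probe fluorescence in the fish gall bladder, intestine or both, judged by eye; inactive means no fluorescence loss, or compound toxic to the fish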;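 further: larvae 5 to 7 days old with five fish per well; signal comes from phospholipase A2 cleavage of quenched PED6 carried via bile; overnight exposure to compound and PED6 before scoring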). Conditions: Zebrafish larvae PED6 lipid processing, fluorescence scoring; screened at 20 µM (by protocol).
The nature of assay [15]: inhibitors of Chlamydomonas gravitaxis, primary screen, whole organism, Chlamydomonas reinhardtii, WT vs cilia-less mutant, absorbance, 96-well (AID 463189;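 active means inhibition at or above 50% relative to wild type and mutant plate controls; inactive means inhibition below 50%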;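 further: 0% = wild type cc124 cells in DMSO and 100% = ciliumless bld1 mutant cells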). Conditions: OD600 absorbance, 2 days, at 10 µM, stronger effect = higher value.
The nature of assay [16]: inhibitors of Sendai virus-induced IRF3 signaling, primary screen, TLR/RLR signaling modifier project, cell-based, Sendai virus stimulus, luciferase, 10K MLSCN set (AID 602276;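 active means inhibition at or above 50% at 10 µM; inactive means inhibition below 50%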;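 further: firefly luciferase from ISG56 promoter only with Renilla not read in this screen; 0% = Sendai virus plus DMSO and 100% = medium plus DMSO without virus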). Conditions: HEK293 RL24 IRF3 luciferase reporter, at 10 µM, stronger effect = higher value. (A reporter such as luciferase makes a cellular process visible.)
A short description of assay [17]: inhibitors of poly I:C-induced TLR3 signaling, primary screen, cell-based, poly I:C stimulus, luciferase, 10K MLSCN set (AID 602277;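 active means inhibition of the reporter signal at or above 50%; inactive means inhibition below 50%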). Conditions: HEK293-TLR3 RL24 IRF3 luciferase reporter, at 10 µM, stronger effect = higher value.

The other results are listed elsewhere or left out. Inconclusive results are not listed. Activity calls are given as the source filed them.

Chain of Solute carrier family 12 member 5 (Homo sapiens) (Q9H2X9 whole entry, looked up): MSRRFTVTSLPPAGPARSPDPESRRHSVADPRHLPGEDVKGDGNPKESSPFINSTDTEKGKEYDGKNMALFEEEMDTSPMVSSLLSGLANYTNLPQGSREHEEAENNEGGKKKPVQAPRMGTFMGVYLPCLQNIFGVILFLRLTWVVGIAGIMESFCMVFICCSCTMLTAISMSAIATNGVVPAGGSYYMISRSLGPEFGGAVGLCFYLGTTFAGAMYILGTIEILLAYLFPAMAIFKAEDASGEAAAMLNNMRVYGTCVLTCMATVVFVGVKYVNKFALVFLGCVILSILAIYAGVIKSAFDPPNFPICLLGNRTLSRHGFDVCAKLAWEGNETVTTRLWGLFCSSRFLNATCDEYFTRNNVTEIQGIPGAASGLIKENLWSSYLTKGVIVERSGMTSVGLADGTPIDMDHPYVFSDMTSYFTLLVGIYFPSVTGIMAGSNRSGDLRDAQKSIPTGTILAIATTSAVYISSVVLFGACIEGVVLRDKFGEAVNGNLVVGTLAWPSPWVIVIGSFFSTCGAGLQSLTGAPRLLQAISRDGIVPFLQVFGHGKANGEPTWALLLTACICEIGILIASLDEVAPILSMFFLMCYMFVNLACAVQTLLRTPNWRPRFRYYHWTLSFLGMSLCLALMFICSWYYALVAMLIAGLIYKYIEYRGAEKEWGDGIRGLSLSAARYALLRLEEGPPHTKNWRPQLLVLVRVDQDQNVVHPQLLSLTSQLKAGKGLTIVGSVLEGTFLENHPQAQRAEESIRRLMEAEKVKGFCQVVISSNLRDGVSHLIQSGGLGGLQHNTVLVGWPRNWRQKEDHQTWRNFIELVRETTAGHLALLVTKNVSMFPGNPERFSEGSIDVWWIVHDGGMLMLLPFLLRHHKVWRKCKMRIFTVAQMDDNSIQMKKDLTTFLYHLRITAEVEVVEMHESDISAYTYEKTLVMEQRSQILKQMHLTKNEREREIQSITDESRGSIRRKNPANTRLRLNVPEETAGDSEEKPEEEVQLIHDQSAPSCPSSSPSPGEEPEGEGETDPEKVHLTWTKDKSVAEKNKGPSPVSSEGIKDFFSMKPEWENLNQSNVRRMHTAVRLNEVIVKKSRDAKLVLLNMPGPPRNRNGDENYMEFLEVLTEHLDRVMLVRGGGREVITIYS
Chain of Voltage-gated potassium channel subunit beta-2 (Rattus norvegicus) (P62483 whole entry, looked up): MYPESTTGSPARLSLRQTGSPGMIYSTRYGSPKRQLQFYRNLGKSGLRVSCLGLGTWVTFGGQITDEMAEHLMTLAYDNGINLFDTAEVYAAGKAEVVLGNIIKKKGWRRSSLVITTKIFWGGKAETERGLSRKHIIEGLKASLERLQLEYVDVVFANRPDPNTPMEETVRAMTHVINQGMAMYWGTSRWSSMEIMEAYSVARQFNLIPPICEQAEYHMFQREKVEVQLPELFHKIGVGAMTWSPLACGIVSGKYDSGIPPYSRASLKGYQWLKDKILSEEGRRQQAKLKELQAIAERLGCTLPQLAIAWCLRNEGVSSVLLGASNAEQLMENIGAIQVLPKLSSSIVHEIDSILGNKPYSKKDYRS

As to `Cc1cs/c(=N\N=C\c2ccc(O)cc2)n1Cc1ccco1`, the normalised thallium flux (F/F0 slope) in assay [1] was 0.00586 (inactive). In addition, the normalized thallium flux in “PubChem AID 1714” is 0.00375 (inactive); in assay [2], 0.0253 (active). Moreover, in [3], the thallium flux rate (normalised fluorescence) was 0.00654 (inactive). The raw Tl+ flux slope (below DMSO = inhibition, above = activation) in assay [4] is 0.0162 (inactive). Also, the thallium flux slope in assay [5] was 0.0101 (inactive).

Take `NS(=O)(=O)c1ccc(NC(=S)NC(=O)c2cccnc2)cc1`: in [1], the normalised thallium flux (F/F0 slope) is 0.00722 (inactive). In addition, the normalized thallium flux was 0.00594 (active) in “PubChem AID 1714” and 0.0316 (inactive) in assay [2]. For the same molecule, in assay [3], the thallium flux rate (normalised fluorescence) is 0.00846 (inactive). Also, in assay [4], the raw Tl+ flux slope (below DMSO = inhibition, above = activation) was 0.019 (inactive). Also, in assay [5], the thallium flux slope was 0.0122 (inactive).

Consider `O=C(NC(CC(=O)N1CCN(c2ccccc2)CC1)c1ccccc1)c1ccccc1Cl` (configuration not stated), for which, in [1], the normalised thallium flux (F/F0 slope) is 0.00747 (inactive). In addition, the normalized thallium flux in “PubChem AID 1714” is 0.00528 (inactive); in [2], 0.0333 (inactive). Besides, the thallium flux rate (normalised fluorescence) in assay [3] is 0.00637 (inactive). Further, the raw Tl+ flux slope (below DMSO = inhibition, above = activation) in [4] was 0.019 (inactive). In addition, the thallium flux slope in assay [5] was 0.00971 (inactive).

In the case of `O=C(Cn1c(-c2ccc(Cl)cc2)noc1=O)N1CCN(c2ccccc2F)CC1`, the normalised thallium flux (F/F0 slope) in [1] was 0.00839 (inactive). Moreover, the normalized thallium flux in “PubChem AID 1714” is 0.00664 (inactive); in assay [2] it was 0.0245 (active). Moreover, the thallium flux rate (normalised fluorescence) in [3] was 0.00698 (inactive). In addition, the thallium flux slope in assay [5] was 0.00981 (inactive).

On to `CCC(=O)NC(=Nc1nc2ccccc2s1)NC(=O)CC`, for which the normalised thallium flux (F/F0 slope) in assay [1] was 0.00696 (inactive). The figures for the normalized thallium flux (in the assay “PubChem AID 1714”; in assay [2]) were 0.0683 (active) and 0.0951 (active), respectively. Besides, the thallium flux rate (normalised fluorescence) in [3] is 0.0894 (active). In assay [4], the raw Tl+ flux slope (below DMSO = inhibition, above = activation) is 0.0811 (active). Besides, in assay [5], the thallium flux slope was 0.0859 (active).

Take `C(=N\n1cnnc1)/c1cccnc1`: the cell count in assay [6] came to 581. Besides, the inhibition in [6] was 0.9% (inactive); in assay [8], -64.9% (inactive); in [10], 1.42% (inactive); in assay [15], 0.59% (inactive); in assay [16] it was -11.4% (inactive); in assay [17], -7.31% (inactive). The inhibition of aggregation in [7] is 18.4% (inactive). The nuclei count is 76.7% in assay [7] and 115% in assay [8]. For the same molecule, the z-score in assay [9] (measured here: cell density z-score) was 0.785; in assay [9] (measured here: nuclear c-Myc green intensity z-score), -0.718; in [9] (measured here: nuclear pErk red intensity z-score, stronger effect = higher value) it was 0.742. For the same molecule, the values for the fluorescence slope in [11] and in assay [13] were -0.457 (inactive) and 0.00428 (inactive), respectively. In assay [12], the NADPH fluorescence slope was -0.000114 (inactive). The result in assay [14] was inactive. Moreover, in assay [1], the normalised thallium flux (F/F0 slope) was 0.0086 (inactive). Further, the normalized thallium flux in “PubChem AID 1714” was 0.00647 (inactive); in [2], 0.0321 (inactive). Moreover, the thallium flux rate (normalised fluorescence) in [3] was 0.0072 (inactive). Besides, in assay [4], the raw Tl+ flux slope (below DMSO = inhibition, above = activation) is 0.021 (inactive). Besides, the thallium flux slope in assay [5] is 0.0101 (inactive).

As a reminder, the inhibition is the change of the read-out against control, counted positive when it falls.
